Assay results taken from PubChem BioAssay.
The source made the active and inactive calls. Unless noted, the rule behind the calls is not given here.

Assays:
[1] = tested on: XIP peptide (Xip251-270) binding; test: XIP fragment 251-270 binding compounds – biochemical, small-molecule microarray, fluorescence 635/667 nm, 0.1 µg/mL protein, primary screen (AID 1182); conditions: fluorescent protein binding, 635 nm, higher = more signal, called active from +8 up or from −8 down
XIP peptide (Xip251-270) = test: compounds binding XIP fragment 251-270 – biochemical, small-molecule microarray, fluorescence 635/667 nm, 0.5 µg/mL protein, primary screen (AID 1183); conditions: fluorescence 635 nm, higher = more signal
[2] = blood-stage malaria parasite viability loss – strain 3D7, DAPI fluorescence, 100 nL, primary screen (AID 1184);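 note: parasites grown inside human red blood cells in medium with human serum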; conditions: P. falciparum 3D7 growth, 3 d, higher = more signal
[3] = target: Homeobox protein Hox-A13 (Mus musculus) (UniProt Q62424); test: disruptors of Hoxa13 oligonucleotide interaction – biochemical, fluorescence polarization, labeled oligonucleotide, primary screen (AID 1185); conditions: Hoxa13:DNA binding, 15 min, higher = more signal, called active from +8 up or from −8 down
[4] = blockers of DNA damage checkpoint Chk1 activation – imaging, HeLa, hydroxyurea, phospho-Chk1 antibody, percent positive cells, primary screen (AID 1186); conditions: hydroxyurea-induced phospho-Chk1 immunofluorescence imaging, higher = more signal
[5] = blockers of DNA damage checkpoint Chk1 activation – imaging, HeLa, hydroxyurea, phospho-Chk1 nuclear intensity, primary screen (AID 1187); conditions: hydroxyurea-induced phospho-Chk1 immunofluorescence imaging, higher = more signal

Chain of Homeobox protein Hox-A13 (Mus musculus) (Q62424 whole entry, looked up): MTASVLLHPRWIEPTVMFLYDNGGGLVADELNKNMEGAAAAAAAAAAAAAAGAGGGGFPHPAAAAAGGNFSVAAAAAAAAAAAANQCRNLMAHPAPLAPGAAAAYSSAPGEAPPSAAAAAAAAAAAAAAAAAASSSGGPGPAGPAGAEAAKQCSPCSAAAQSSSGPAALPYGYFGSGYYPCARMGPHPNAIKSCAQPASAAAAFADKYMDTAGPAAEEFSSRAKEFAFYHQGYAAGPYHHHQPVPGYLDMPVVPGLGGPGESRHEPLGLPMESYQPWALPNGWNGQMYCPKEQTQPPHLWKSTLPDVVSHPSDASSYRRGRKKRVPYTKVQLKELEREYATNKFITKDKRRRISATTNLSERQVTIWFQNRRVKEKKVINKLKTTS

| SMILES | composite z-score [1] | composite z-score (XIP peptide (Xip251-270)) | z-score [2] | z-score [3] | z-score [4] | z-score [5] |
| --- | --- | --- | --- | --- | --- | --- |
| C=CC1(C(=O)OC)CC=C(C(=O)OC)CC1 (stereo not drawn) | 0.552 (inactive) | 0.992 | 0.928 | -1.09 (inactive) | -1.36 (inactive) | -1.26 (inactive) |
| O=C(c1ccccc1)N1Cc2ccccc2C[C@@]2(COC(c3ccc(OCCCO)cc3)=N2)C1=O | 1.45 (inactive) | 0.751 | -2.26 | -4.77 (inactive) | -0.221 (inactive) | 0.159 (inactive) |
| CC(C)=CCCC(C)=CC(O)C1C=CC2C(=O)N(C)C(=O)C2N1Nc1ccccc1 (stereo not drawn) | 0.438 (inactive) | 0.624 | -0.49 | -3.34 (inactive) | -1.1 (inactive) | -1.34 (inactive) |
| CN(C)C(=O)[C@]1(Cc2ccccc2N=[N+]=[N-])N=C(c2ccc(OCCCO)cc2)O[C@@H]1c1ccccc1N=[N+]=[N-] | 1.31 (inactive) | 0.799 | -2.22 | -3.63 (inactive) | -1.13 (inactive) | -1.55 (inactive) |
| CN(C)C(=O)[C@@]1(CCS(=O)(=O)c2ccccc2)COC(c2ccc(OCCCO)cc2)=N1 | 0.551 (inactive) | 0.299 | -0.697 | -5.72 (inactive) | -0.0692 (inactive) | -0.023 (inactive) |
| O=C1NC(=O)C2C1C=CC(C(O)c1cccs1)N2Nc1ccc(Cl)cc1Cl (stereo not drawn) | 0.228 (inactive) | 0.554 | -0.335 | -4.05 (inactive) | -0.266 (inactive) | -0.45 (inactive) |
| CC(=O)NCCCC[C@@H]1NC(=O)[C@@H]2C[C@H](C(=O)NCCCCCNC(=O)CS)[C@H](c3cccc(OCCO)c3)N2C1=O | 1.84 (inactive) | 0.471 | 0.246 | -3.21 (inactive) | -0.224 (inactive) | -0.27 (inactive) |
| C[N+](C)(C)CCCC[C@@H]1NC(=O)[C@H]2C[C@@H](C(=O)NCCCCCCNC(=O)CS)[C@@H](c3cccc(OCCO)c3)N2C1=O | 0.173 (inactive) | 0.487 | -0.135 | -1.87 (inactive) | 0.964 (inactive) | 1.2 (inactive) |
| C=CC[C@]1(C(=O)NCCCOC)N=C(c2ccc(OCCCO)cc2)O[C@H]1c1ccccc1CN=[N+]=[N-] | 0.967 (inactive) | 0.763 | -2.52 | -5.11 (inactive) | 0.14 (inactive) | -0.0062 (inactive) |
| [N-]=[N+]=Nc1ccccc1[C@@H]1OC(c2ccc(OCCCO)cc2)=N[C@]1(Cc1ccccc1)C(=O)N1CCOCC1 | 0.665 (inactive) | 0.632 | -2.32 | -4.82 (inactive) | -0.208 (inactive) | -0.0135 (inactive) |
| CCOC(=O)C[C@H]1[C@H](OC(=O)c2ccc(C(=O)c3ccccc3)cc2)[C@@H](NC(=O)c2ccccc2)c2cc(OCCCO)ccc2N1C(=O)Cc1ccc(OC)cc1 | -0.0614 (inactive) | 0.511 | 0.4 | -1.99 (inactive) | 0.119 (inactive) | 0.134 (inactive) |
| COc1cc2c(cc1OC)CN(C(=O)[C@@H]1[C@H]3C(=O)O[C@H](c4ccccc4)[C@H](c4ccccc4)N3[C@H](c3ccccc3OCCO)[C@@]13C(=O)Nc1ccc(C#CCCO)cc13)CC2 | 2.75 (inactive) | 0.827 | -2.18 | 3.45 (inactive) | 0.14 (inactive) | 0.598 (inactive) |
| CCCCCCc1nc(-c2cc(C)c(OC)c(C)c2)cc2c1[Si](C(C)C)(C(C)C)OC2 | -0.267 (inactive) | -0.191 | -2.34 | -0.772 (inactive) | -0.157 (inactive) | -0.188 (inactive) |
| CCCC#C[Si](O[C@H](CC)c1cn(Cc2cccc(Cl)c2)nn1)(C(C)C)C(C)C | -0.0517 (inactive) | 0.298 | -0.0039 | -0.759 (inactive) | -0.501 (inactive) | -0.675 (inactive) |
| O=C1C2C=CC(C(O)CCc3ccccc3)N(Nc3ccccc3F)C2C(=O)N1c1ccccc1 (stereo not drawn) | 0.605 (inactive) | 0.524 | -0.0934 | -2.76 (inactive) | 0.652 (inactive) | 0.699 (inactive) |
| O=C1O[C@@H](c2ccccc2)[C@@H](c2ccccc2)N2[C@@H](c3ccccc3OCCO)[C@]3(C(=O)Nc4ccccc43)[C@@H](C(=O)Nc3nc4ccccc4s3)[C@H]12 | 1.13 (inactive) | 0.797 | -1.54 | 1.91 (inactive) | 0.489 (inactive) | 0.794 (inactive) |
| O=C(c1ccccc1)N1C(=O)[C@@]2(Cc3ccccc31)N=C(c1ccc(OCCCO)cc1)O[C@H]2c1ccccc1 | 1.68 (inactive) | 0.841 | -2.09 | -5.9 (inactive) | 0.0794 (inactive) | 0.255 (inactive) |

| SMILES | composite z-score [1] | composite z-score (XIP peptide (Xip251-270)) | z-score [2] | z-score [3] | z-score [4] | z-score [5] |
| --- | --- | --- | --- | --- | --- | --- |
| [N-]=[N+]=Nc1ccccc1[C@@H]1OC(c2ccc(OCCCO)cc2)=N[C@]1(CCS(=O)(=O)c1ccccc1)C(N)=O | 1 (inactive) | 0.629 | -2.04 | -4.11 (inactive) | -0.154 (inactive) | -0.0216 (inactive) |
| CCOC(=O)[C@H]1C/C=C/C[C@H](C(=O)OCC)C(=O)O[C@H]2[C@@H](OC)O[C@H](CO)[C@@H](OC(=O)c3c(OC)cccc3OC)[C@@H]2OC1=O | 0.676 (inactive) | 0.709 | 0.754 | -3 (inactive) | -0.0052 (inactive) | -0.142 (inactive) |
| COc1cc2c(cc1OC)CN(C(=O)[C@@H]1[C@H]3C(=O)O[C@H](c4ccccc4)[C@H](c4ccccc4)N3[C@H](c3ccc(O)cc3)[C@@]13C(=O)Nc1ccccc13)CC2 | 0.0997 (inactive) | 0.686 | -1.42 | -2.32 (inactive) | -0.478 (inactive) | -0.728 (inactive) |
| C=CCOC(=O)[C@H]1[C@@H]2C(=O)O[C@@H](c3ccccc3)[C@@H](c3ccccc3)N2[C@@H](c2ccc(OCCOC(=O)[C@H]3C[C@H]4C(=O)N[C@@H](CCCCNC(C)=O)C(=O)N4[C@H]3c3ccc(O)cc3)cc2)[C@]12C(=O)Nc1ccc(I)cc12 | 0.159 (inactive) | 0.671 | -1.39 | 5.87 (inactive) | -0.484 (inactive) | -0.782 (inactive) |
| C=CCN1C(=O)[C@@]2(Cc3ccccc31)N=C(c1ccc(OCCCO)cc1)O[C@H]2c1ccccc1 | 0.619 (inactive) | 0.801 | -1.16 | -4.35 (inactive) | -0.456 (inactive) | -0.416 (inactive) |
| CC(C)=CCN[C@H](CO)c1ccccc1 | -0.0202 (inactive) | -0.319 | -1.72 | 0.039 (inactive) | 0.257 (inactive) | -0.0254 (inactive) |
| C=CCNC(=O)[C@H]1[C@@H]2C(=O)O[C@@H](c3ccccc3)[C@@H](c3ccccc3)N2[C@@H](c2ccccc2OCCO)[C@]12C(=O)Nc1ccc(C#CCCO)cc12 | 0.749 (inactive) | 0.369 | -2.08 | -3.91 (inactive) | -0.677 (inactive) | -1.24 (inactive) |
| COc1cc(COC(C)=O)ccc1OC(C)=O | -0.603 (inactive) | 0.213 | 0.287 | 0.579 (inactive) | -1.08 (inactive) | -1.53 (inactive) |
| CN(C)CCCC[C@@H]1NC(=O)[C@@H]2C[C@H](C(=O)NCCCCCCN)[C@H](c3cccc(OCCO)c3)N2C1=O | 1.57 (inactive) | 0.919 | 0.0561 | -3.85 (inactive) | -0.945 (inactive) | -0.708 (inactive) |
| O=C1c2ccccc2[C@](Cc2ccccc2I)(C(=O)NCC(F)(F)F)[C@H](c2ccc(CO)cc2)N1Cc1ccccc1Cl | 0.149 (inactive) | 0.776 | -0.562 | -4.2 (inactive) | -0.151 (inactive) | -0.557 (inactive) |
| CCc1cccc(NC(=O)O[C@H]2[C@H](OC(=O)Nc3ccccc3-c3ccccc3)[C@@H](OC(=O)Nc3ccccc3-c3ccccc3)[C@@H](OC)O[C@@H]2CO)c1 | 1.04 (inactive) | 0.859 | -1.8 | -2.99 (inactive) | 0.167 (inactive) | 0.62 (inactive) |
| CCOC(=O)C[C@H]1[C@H](OC(=O)c2ccc(C(=O)c3ccccc3)cc2)[C@@H](NC(=O)c2ccc3ccccc3n2)c2cc(OCCCO)ccc2N1C(=O)c1ccccc1 | -0.021 (inactive) | 0.545 | -0.894 | -1.37 (inactive) | 0.645 (inactive) | 0.334 (inactive) |
| COC(=O)[C@@]1(Cc2ccc(F)cc2)[C@H]2c3cc(C(=O)N(C)C)n(Cc4ccc(Cl)c(C(F)(F)F)c4)c3C[C@H]2CN1C(=O)c1ccccc1 | -0.512 (inactive) | 0.503 | -1.6 | -2.75 (inactive) | 1.09 (inactive) | 0.528 (inactive) |
| CCC(CC)C(O)C1C=CC2C(=O)NC(=O)C2N1Nc1ccc(Cl)cc1Cl (stereo not drawn) | 0.625 (inactive) | 0.587 | -0.225 | -4.8 (inactive) | 0.724 (inactive) | 0.786 (inactive) |
| C=CCC(OC(C)=O)[C@@H]1[C@@H](N(Cc2ccc(-c3cccc(C(F)(F)F)c3)o2)C(=O)c2ccc(C)cc2)c2cc(OCCCO)ccc2N1C(=O)Cc1ccc2ccccc2c1 (stereo partly drawn) | 0.332 (inactive) | -0.0506 | 0.337 | -0.62 (inactive) | -0.385 (inactive) | -0.709 (inactive) |
| C=CCOC(=O)[C@@H]1[C@H]2C(=O)O[C@H](c3ccccc3)[C@H](c3ccccc3)N2[C@H](c2ccc(OCCOC(=O)[C@H]3C[C@H]4C(=O)N5CCC[C@H]5C(=O)N4[C@H]3c3ccc(O)cc3)cc2)[C@@]12C(=O)Nc1ccc(I)cc12 | 1.93 (inactive) | 0.833 | -1.56 | 1.53 (inactive) | -0.0415 (inactive) | 0.0454 (inactive) |
